± gives the standard deviation.
How the values were obtained:
Conditions in all cases: modulator concentration 10 µM
[1] = tested on: RAW-Dual (murine macrophage reporter line); test: NF-kB reporter (SEAP) activity fold change vs agonist alone; higher = enhanced NF-kB activity
How it was run: (§1)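 Overnight stimulation with a PRR agonist followed pre-incubation for 1 hour at 37 °C with compound at 10 μM final. This was done in RAW-Dual murine macrophage reporter cells seeded at 50 000 per well in 384-well plates. NF-κB (SEAP, QUANTI-Blue absorbance at 620 nm) and IRF (Lucia luciferase, QUANTI-Luc luminescence) were read from the supernatant. Each reporter's fold change relative to the mean agonist-only control on the same plate was averaged over replicate plates.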

[2] = tested on: RAW-Dual (murine macrophage reporter line); test: IRF reporter (Lucia luciferase) activity fold change vs agonist alone; higher = enhanced IRF activity
How it was run: as §1

[3] = tested on: RAW-Dual (murine macrophage reporter line); test: viability score (confluency relative to resting cells, overnight) (fraction); higher = more viable, active = viable (0.7 or more)
How it was run: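 RAW-Dual macrophages in 384-well plates were exposed overnight to compound at 10 μM final. Confluency was imaged with IncuCyte, and two confluency masks were generated with IncuCyte software over all imaged wells. The viability score is confluency expressed relative to resting cells. Compounds were called viable if both masks exceeded 70% of resting cells.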

[4] = agonist: CpG ODN 1826 0.5 ug/mL

Row | Compound | NF-kB reporter [1, 4] | NF-kB reporter ([1]; agonist: LPS 0.1 ug/mL) | NF-kB reporter ([1]; agonist: MPLA […]) | IRF reporter ([2]; agonist: 3'3'-cGAMP 10 ug/mL) | IRF reporter ([2]; agonist: LPS 0.1 ug/mL) | IRF reporter ([2]; agonist: MPLA […]) | viability score [3]
1 | CCOc1ccc(OCCCCOc2cccc(C)c2)cc1 | 0.961 ± 0.094 | 1.11 ± 0.074 | 0.932 ± 0.082 | 1 ± 0.051 | 1.27 ± 0.18 | 1.07 ± 0.068 | 1.01 (active)
2 | CCOc1cc2ncc(C#N)c(Nc3ccc(F)c(Cl)c3)c2cc1NC(=O)/C=C/CN(C)C | 0.714 ± 0.27 | 0.512 ± 0.048 | 0.445 ± 0.097 | 0.158 ± 0.019 | 0.374 ± 0.04 | 0.22 ± 0.019 | 0.968 (active)
3 | CC(C)(C)N1CC(c2nc3ccccc3n2Cc2c(F)cccc2Cl)CC1=O (configuration not stated) | 1.28 ± 0.094 | 1.1 ± 0.088 | 0.901 ± 0.041 | 1.2 ± 0.06 | 1.15 ± 0.1 | 1.28 ± 0.19 | 0.974 (active)
4 | Cc1ccccc1C(=O)Nc1ccc(C(=O)N2CCCC(N(C)C)c3ccccc32)cc1 (configuration not stated) | 1.05 ± 0.27 | 1 ± 0.05 | 0.929 ± 0.065 | 0.94 ± 0.046 | 1.15 ± 0.18 | 1.17 ± 0.13 | 1 (active)
5 | CN1CCN(CCC=C2c3ccccc3Sc3ccc(S(=O)(=O)N(C)C)cc32)CC1 | 0.935 ± 0.071 | 1.04 ± 0.12 | 1.01 ± 0.051 | 0.856 ± 0.057 | 0.978 ± 0.078 | 0.872 ± 0.076 | 0.991 (active)
6 | CC(C)(C)C1CCc2c(sc(NC(=O)c3ccc(F)cc3)c2C(N)=O)C1 (configuration not stated) | 0.981 ± 0.16 | 0.999 ± 0.12 | 1 ± 0.13 | 0.914 ± 0.041 | 1.24 ± 0.3 | 1.24 ± 0.21 | 0.56 (inactive)
7 | CCOC(=O)c1ccc(N2C(=O)CC(N3CCN(c4ccc([N+](=O)[O-])cc4)CC3)C2=O)cc1 (configuration not stated) | 0.813 ± 0.072 | 1.08 ± 0.066 | 0.928 ± 0.071 | 1.06 ± 0.039 | 1.64 ± 0.13 | 1.47 ± 0.13 | 0.997 (active)
8 | CC(C(=O)O)c1ccc(CC2CCCC2=O)cc1 (configuration not stated) | 0.81 ± 0.11 | 1.03 ± 0.26 | 0.906 ± 0.066 | 0.916 ± 0.042 | 1.19 ± 0.18 | 1.25 ± 0.27 | 1 (active)
9 | Fc1ccccc1C=NNc1nc(-c2ccccc2)cc(-c2ccccc2)n1 | 1.03 ± 0.25 | 1.19 ± 0.094 | 1.05 ± 0.17 | 1.01 ± 0.028 | 1.14 ± 0.15 | 1.51 ± 0.37 | 1 (active)
10 | CC(C)NC(=O)CCn1c(=O)c2cc(Cl)ccc2n2c(SCc3ccc(F)cc3)nnc12 | 0.992 ± 0.077 | 1.01 ± 0.093 | 1.1 ± 0.06 | 1.02 ± 0.056 | 1.15 ± 0.19 | 1.41 ± 0.39 | 0.964 (active)
11 | CCC(C)n1ncn(-c2ccc(N3CCN(c4ccc(OC[C@H]5CO[C@](Cn6cncn6)(c6ccc(Cl)cc6Cl)O5)cc4)CC3)cc2)c1=O (some centres not stated) | 1.57 ± 0.47 | 1.04 ± 0.057 | 1.1 ± 0.089 | 0.921 ± 0.044 | 1.2 ± 0.14 | 1.32 ± 0.13 | 0.994 (active)
12 | Cc1cc(C(=O)O)n[nH]1 | 1.01 ± 0.077 | 0.891 ± 0.15 | 1.03 ± 0.12 | 1.06 ± 0.038 | 1.24 ± 0.14 | 1.34 ± 0.2 | 1.02 (active)
13 | CN(c1ccccc1)c1nnc(C(C)(C)C)c(=O)[nH]1 | 1.05 ± 0.079 | 0.951 ± 0.076 | 1.01 ± 0.048 | 1.03 ± 0.039 | 0.908 ± 0.11 | 0.863 ± 0.24 | 0.994 (active)
14 | COc1ccc(NC(=O)Cc2cn(Cc3ccccc3)c3ccccc23)cc1OC | 0.629 ± 0.035 | 1.2 ± 0.096 | 1.57 ± 0.13 | 0.701 ± 0.032 | 1.24 ± 0.27 | 1.39 ± 0.4 | 0.96 (active)
15 | COC(=O)Nc1nc2ccc(S(=O)c3ccccc3)cc2[nH]1 (configuration not stated) | 1.1 ± 0.065 | 1.04 ± 0.11 | 1.12 ± 0.059 | 0.279 ± 0.081 | 0.924 ± 0.11 | 0.536 ± 0.18 | 1.01 (active)
16 | N#Cc1cc(-c2n[nH]c(-c3ccncc3)n2)ccn1 | 0.998 ± 0.19 | 1.06 ± 0.32 | 0.958 ± 0.077 | 0.891 ± 0.035 | 1.13 ± 0.25 | 1.12 ± 0.28 | 1 (active)
17 | NC(=O)c1ncn([C@@H]2O[C@H](CO)[C@@H](O)[C@H]2O)c1O | 0.723 ± 0.23 | 1.08 ± 0.069 | 0.898 ± 0.05 | 1.02 ± 0.085 | 1.04 ± 0.086 | 1.16 ± 0.094 | 0.998 (active)
18 | CCN(CC)c1ccc(C=NN2C(=O)c3ccccc3C2=O)cc1 | 1.05 ± 0.088 | 1.08 ± 0.07 | 1.01 ± 0.061 | 0.827 ± 0.04 | 1.05 ± 0.1 | 1.11 ± 0.15 | 0.994 (active)
19 | CCN(CC)c1ccc(C=C(C#N)C#N)c(OC(C)=O)c1 | 1.07 ± 0.064 | 0.895 ± 0.065 | 0.884 ± 0.057 | 0.76 ± 0.034 | 0.995 ± 0.069 | 0.977 ± 0.12 | 1.01 (active)
20 | CC(C)c1nc(CN(C)C(=O)N[C@@H](CCN2CCOCC2)C(=O)N[C@H](CC[C@H](Cc2ccccc2)NC(=O)OCc2cncs2)Cc2ccccc2)cs1 | 1.29 ± 0.073 | 0.959 ± 0.076 | 1.14 ± 0.036 | 0.687 ± 0.032 | 0.842 ± 0.11 | 0.839 ± 0.18 | 1 (active)
21 | COc1cccc(-c2ccc(NC(=O)C3=C(C(=O)O)CCC3)c(F)c2)c1 | 0.954 ± 0.25 | 0.806 ± 0.088 | 1.01 ± 0.088 | 2.42 ± 0.23 | 2.04 ± 0.35 | 1.38 ± 0.24 | 0.91 (active)
22 | O=c1ccc2ccc(OCCCCN3CCN(c4cccc5sccc45)CC3)cc2[nH]1 | 0.31 ± 0.016 | 0.917 ± 0.073 | 1.16 ± 0.14 | 1.05 ± 0.096 | 1.35 ± 0.25 | 1.15 ± 0.34 | 0.27 (inactive)
23 | Cc1ccc([N+](=O)[O-])cc1S(=O)(=O)N(C)C | 1.05 ± 0.17 | 0.949 ± 0.077 | 1 ± 0.1 | 1.06 ± 0.037 | 1.09 ± 0.26 | 1.2 ± 0.12 | 1 (active)
24 | CC(=O)CCc1oc2ccc([N+](=O)[O-])cc2c1-c1ccc(C)o1 | 1.04 ± 0.12 | 0.837 ± 0.065 | 0.825 ± 0.084 | 0.817 ± 0.048 | 0.849 ± 0.12 | 0.713 ± 0.17 | 0.973 (active)
25 | Cc1ccc(CCNc2ccccc2C)cn1 | 1.05 ± 0.084 | 0.931 ± 0.11 | 1.2 ± 0.12 | 1 ± 0.067 | 1.35 ± 0.21 | 1.73 ± 0.39 | 0.993 (active)
26 | O=C(NCC1CCCN1c1nccs1)C1CC1 (configuration not stated) | 0.946 ± 0.045 | 1.02 ± 0.12 | 1.13 ± 0.084 | 0.973 ± 0.07 | 1.03 ± 0.23 | 1.18 ± 0.54 | 0.99 (active)
